Among the data in ChEMBL document CHEMBL3433997, “St. Jude Leishmania screening dataset” (2016) are inhibition values, retold here.

Holding throughout (type): functional
Test [1] addresses Solute carrier family 2, facilitated glucose transporter member 1 (Homo sapiens) (UniProt P11166). Kind of test: ST_JUDE_LEISH: Cytotoxicity at 2uM final concentration against transgenic Leishmania Mexicana promastigotes LmGLUT1 that are glucose transport deficient and complemented with the human glucose transporter GLUT1. Activity is measured by DNA content using SYBR green in vitro.

Test [2] has as its target Hexose transporter 1 (Plasmodium falciparum) (UniProt O97467). The experiment in a line: ST_JUDE_LEISH: Cytotoxicity at 2uM final concentration against transgenic Leishmania Mexicana promastigotes LmPfHT that are glucose transport deficient and complemented with the Plasmodium falciparum hexose transporter. Activity is measured by DNA content using SYBR green in vitro.

Test [3] has as its target Glucose transporter (Leishmania mexicana) (UniProt O61059). Kind of test: ST_JUDE_LEISH: Cytotoxicity at 2uM final concentration against transgenic Leishmania Mexicana promastigotes LmGT2 that are glucose transport deficient and complemented with the L. Mexicana glucose transporter 2. Activity is measured by DNA content using SYBR green in vitro.

SMILES strings stand for the structures.

Solute carrier family 2, facilitated glucose transporter member 1 (Homo sapiens), sequence (P11166 whole entry): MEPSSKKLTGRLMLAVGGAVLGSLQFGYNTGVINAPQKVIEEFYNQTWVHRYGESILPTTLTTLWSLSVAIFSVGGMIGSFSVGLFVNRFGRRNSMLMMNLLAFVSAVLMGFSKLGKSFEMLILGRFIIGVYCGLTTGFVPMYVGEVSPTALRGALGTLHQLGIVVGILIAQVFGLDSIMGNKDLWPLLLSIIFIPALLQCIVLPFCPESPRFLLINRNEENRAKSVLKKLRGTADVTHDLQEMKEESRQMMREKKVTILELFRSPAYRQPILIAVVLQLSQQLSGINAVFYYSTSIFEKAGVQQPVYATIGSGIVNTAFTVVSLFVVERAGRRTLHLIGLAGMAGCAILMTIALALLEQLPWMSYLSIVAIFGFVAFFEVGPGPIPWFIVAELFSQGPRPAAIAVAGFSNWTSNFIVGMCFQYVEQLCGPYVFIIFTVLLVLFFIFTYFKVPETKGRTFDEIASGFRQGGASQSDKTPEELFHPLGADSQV

With `C=C[C@]1(C)C[C@@H](OC(=O)CSC2CN3CCC2C3)[C@@]2(C)C3C(=O)CC[C@@]3(CC[C@H]2C)[C@@H](C)[C@@H]1O` (stereo partly drawn), the inhibition worked out at 72.8% in test [1], 73.2% in test [2] and 59% in test [3].
The like results for `COc1cccc(-c2cc3c(NCc4ccncc4)nccc3s2)c1` were, in that order, 3.12%, 3.46% and 0.82%.
On to `C[C@H](NC(=O)c1c(CN2CCC(N3CCCCC3=O)CC2)c(-c2cccs2)nc2ccccc12)C1CCCCC1`, for which the inhibition stood at 4.3% in test [1], 0.29% in test [2] and 0.41% in test [3].
Consider `CCCOc1ccc(OCCCON2C(=N)N=C(N)NC2(C)C)cc1`, for which the inhibition in test [1] was determined as 1.05%; in test [2], 0.05%; in test [3] it was 0.28%.
For `Oc1cc(-c2nc(-c3ccccc3)[nH]c2-c2ccncc2)ccc1Cl`, the inhibition in test [1] is 4.1%; in test [2], 1.67%; in test [3], 1.44%.
Consider `COc1ccc(CCNc2nc(SCc3ccccc3Cl)nc3ccccc23)cc1OC`, for which the inhibition is 1.6% in test [1], 3.03% in test [2] and 1.42% in test [3].
Turning to `Nc1nc(N)c2cc(S(=O)(=O)c3ccc4ccccc4c3)ccc2n1`, the values for the inhibition in test [1], in test [2] and in test [3] were 10.7%, 18.4% and 8.89%, respectively.
`NC1=NC2(CCCCC2)N(OCCCCCCCCNc2nc(N)nc(N)n2)C(N)=N1`: the inhibition in test [1] stood at 4.34%; in test [2], 5.05%; in test [3], 5.12%.
On to `Nc1nc(N)c2c3c(ccc2n1)NCCC3`, for which the results for the inhibition in test [1], in test [2] and in test [3] were -0.04%, 0.47% and -0.59%, respectively.
Consider `COc1ccccc1CN1CCC(CNC(=O)c2cc(-c3ccc(N(C)C)cc3)cs2)C1` (stereo not drawn), for which the inhibition in test [1] amounted to 15.2%; in test [2] it was 11.8%; in test [3] it was 10.9%.
As to `CCCCN(C)CC#Cc1ccc(-c2ccc3[nH]c(C)c(Br)c(=O)c3c2)cn1`, the inhibition in test [1] was determined as 6.4%; in test [2] it was 7.74%; in test [3] it was 8.6%.
With `COc1ccc(NC(=O)NC2CCN(CCCCCNC(=O)/C=C/c3ccc(Cl)c(Cl)c3)C2)c(OC)c1` (stereo not drawn), the inhibition is -1.78% in test [1], -1.48% in test [2] and 2.83% in test [3].
The like results for `CN1CCC[C@H]1COc1ccc(CN2CC[C@H](NC(=O)c3ccc(Cl)c(Cl)c3)C2)cc1Cl` were, in that order, 1.83%, 0.86% and -0.76%.
With `COc1ccc(NC(=O)Nc2ccc(Nc3nc(C)cc(N(C)C)n3)cc2)cc1`, the inhibition in test [1] was determined as 2.57%; in test [2], 3.61%; in test [3], 4.41%.
As to `COc1cc(Cc2cnc(N)nc2N)cc(OCCCCc2nnn[nH]2)c1OC`, the inhibition in test [1] was -0.47%; in test [2] it was 1.16%; in test [3], -0.95%.
On to `CC(C)(C)c1cc(NC(=O)c2ccc(Cl)c([N+](=O)[O-])c2)cc(C(C)(C)C)c1`, for which the inhibition was 6.54% in test [1], 6.88% in test [2] and 6.21% in test [3].
Turning to `CCOc1ccc2[nH]c(C)cc(=NN=Cc3ccccc3F)c2c1`, the inhibition in test [1] was 4%; in test [2], 4.47%; in test [3] it was 3.86%.
The like results for `COc1ccc2ncc(F)c(CCN3C[C@H](CNCc4cc(C#N)c5c(c4)OCCO5)[C@H](O)C3)c2n1` were, in that order, 7.97%, 8.03% and 1.91%.
Regarding `O=C(NC1CCN(CCCOc2ccnc3cc(Cl)ccc23)C1)c1ccc(Br)cc1` (stereo not drawn), the inhibition in test [1] is 9.74%; in test [2] it was 7.84%; in test [3], 7.14%.
The like results for `COc1cccc(-n2ncc3c(N/N=C/c4ccc(CN(C)CCN(C)C)cc4)ncnc32)c1` were, in that order, 10.7%, 10.3% and 7.16%.
For `Cn1cc(-c2ccccc2C(=O)O)c(=O)c2cc(Cl)ccc21`, the inhibition came out at 2.25% in test [1], 1.87% in test [2] and 2.49% in test [3].
`CC(C)(C)C(C)(C)Cc1ccc(O)c(CN2CCN(c3ccccc3)CC2)c1`: the inhibition in test [1] is 0.82%; in test [2], -0.41%; in test [3] it was -0.38%.
As for `Cn1cc(CN2CCC(OC(c3ccccc3)c3ccc(Cl)cc3)CC2)cn1` (stereo not drawn), the inhibition in test [1] is 4.78%; in test [2], 1.66%; in test [3], -0.63%.
The like results for `Cc1cc2ccc(/C=C/C(=O)NC3CCC(CCN4CCc5ccc(C#N)cc5CC4)CC3)cc2[nH]1` (stereo not drawn) were, in that order, 4.47%, 5.55% and 2.92%.
With `CCOC(=O)c1ccc(NC(=O)Nc2cccc(-c3ccc(-c4nc5cc(C(F)(F)F)ccc5[nH]4)cc3)c2)cc1`, the inhibition in test [1] is -0.08%; in test [2], 1.53%; in test [3], 0.3%.
The like results for `Nc1c(Cl)cc(C(O)CNCCCCCOCCCc2ccc3ncccc3c2)cc1Cl` (stereo not drawn) were, in that order, 5.88%, 5.02% and 4.94%.
For the molecule `Clc1ccc2c(NN=Cc3cccnc3)ccnc2c1`, the inhibition worked out at 6.14% in test [1], 0.59% in test [2] and 5.48% in test [3].
The like results for `COc1cc(C=Cc2ccc3ccccc3n2)cc(Br)c1OCC(=O)N(C)C` were, in that order, 6.85%, -1.14% and -0.95%.
Regarding `CC1(C)NC(N)=NC(=N)N1OCc1ccc2ccccc2c1CON1C(=N)N=C(N)NC1(C)C`, the inhibition was determined as 3.58% in test [1], 2.14% in test [2] and 3.06% in test [3].
As for `COc1cc(CNc2ccc(N3CCCC3)cc2)cc(Cl)c1OC`, the inhibition is -2.15% in test [1], -4.72% in test [2] and 1.78% in test [3].
With `Cc1cccc2nc(-c3cccc(-c4cccc(CNCCCN5CCCC5=O)c4)c3)[nH]c12`, the inhibition in test [1] is -0.74%; in test [2], -0.59%; in test [3] it was -1.17%.
The like results for `CC(C)C[C@H](NC(=O)c1cc2ccccc2s1)C(=O)N[C@H]1CCN(Cc2ccc(I)c(OCCN3CCCC3)c2)C1` were, in that order, -0.35%, -1.55% and -0.29%.
The like results for `CCOC(=O)c1nc(-c2ccc(Cl)cc2)[nH]c1NC(=S)NCCCN1CCOCC1` were, in that order, -0.48%, 1.52% and -2.41%.
Regarding `Cc1ccc(Cn2cnc3cc(C(=O)Nc4ccc(-c5ccc(CN(C)C)cc5)cc4)ccc3c2=O)o1`, the inhibition was determined as 5.55% in test [1], 2.88% in test [2] and 3.84% in test [3].
Consider `Cc1[nH]c(C)c(-c2ccc(Oc3ccc(C(F)(F)F)cc3)cc2)c(=O)c1Br`, for which the results for the inhibition in test [1], in test [2] and in test [3] were 3.22%, 5.35% and 3.05%, respectively.
For `CCCCCCN(CCCCCC)CC(O)c1cc(-c2ccc(Cl)cc2)nc2c(C)cc(C)cc12` (stereo not drawn), the inhibition in test [1] is 8.61%; in test [2], 6.85%; in test [3], 8.75%.
